Measurements reported in PubChem BioAssay (NCI).
Compounds without any hit were thinned out: in the full panel of roughly 83,000, 20% have a hit.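 Treatment: one concentration, 48 hours, 96-well format. Scoring: percent growth, with anything below 10 considered active.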 A number with no mark means an inactive call. Active and inactive are the calls of the source.

System: MDA-MB-468 breast
Assay: NCI-60 one-dose screen, 48 h (100 = growth as untreated, 0 = no growth, -100 = all killed)
Conditions: 10 µM unless noted

For `CCOC(=O)CCC(=O)O[C@H]1[C@H](O[C@@H]2[C@@H](C)[C@H](O[C@H]3C[C@@](C)(OC)[C@@H](O)[C@H](C)O3)[C@@H](C)C(=O)O[C@H](CC)[C@@](C)(O)[C@H](O)[C@@H](C)C(=O)[C@H](C)C[C@@]2(C)O)O[C@H](C)C[C@@H]1N(C)C`, which growth is on record?
Its growth is 109%.

How did the growth turn out when `COc1ccc(-c2ccc(-c3ccc(C(=N)N)cc3)s2)cc1Cl` was run?
Its growth is -65% (active).

For `NC(=O)c1cc(I)ccc1NC(=O)COc1ccccc1`, which growth is on record?
The growth was 30.3%.

With `CCCCN(CCCC)c1ccc(C(=N)c2ccc(N(C)C)cc2)cc1` as the compound, how does the growth read?
The growth was -76.5% (active).

With `CNC(=O)c1c(NC(=O)c2ccc(C(C)(C)C)cc2)sc2c1CCC(=O)C2` as the compound, how does the growth read?
Its growth is 3.25% (active).

For `NC1=CC(=O)c2cccnc2C1=O`, which growth is on record?
Its growth is -50.8% (active).

With `CCN(CC)CCOc1nc2cc(OC)c(OC)cc2c2c1-c1ccc(OC)cc1C2=O` as the compound, how does the growth read?
Its growth is 84%.

Which growth does the source give for `Cc1cc(N(CCCNc2ccnc3cc(Cl)ccc23)Cc2ccco2)nc(N2CCN(C)CC2)n1` here?
The growth was 73.7%.

Which growth does the source give for `O=C(/C=C/c1ccccc1)N(C1CCCCC1)C1CCCCC1` here?
The growth was 72.4%.
